Bioassay records deposited in PubChem by The Scripps Research Institute Molecular Screening Center.
The full list was thinned out, with hits kept by preference.
TTR transcr act: activators of transthyretin transcription. SH-SY5Y TTR promoter Gaussia luciferase, luminescence; 100% = recombinant luciferase protein wells. activation, % at 16.7 µM. 92,000 tested, 1.3% active;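 active = activation above the mean of all tested compounds plus 3 SD, cut at about 9.5% in these data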;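 note: cells exposed to compounds for one day before reading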
HuH7 TTR inh: HuH7 TTR transcription inhibition, counter-screen | shares compounds with TTR transcr act | 1,100 tested, 4% active | HuH7 TTR promoter-Gaussia luciferase reporter, luminescence | AID 1117279 | inhibition, % at 16.7 µM;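 active = average inhibition above the solvent-only control wells' mean plus 3 SD, cut at about 15% in these data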;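 note: inhibitors lower well luminescence so higher value means more inhibition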
TTR up confirm: human TTR transcription activation, confirmation; shares compounds with TTR transcr act; activation, % at 16.7 µM; 1,100 tested, under 10 active; SHSY5Y TTR promoter Gaussia luciferase, luminescence; 100% = purified Lucia enzyme wells, no cells;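 active = mean activation above a set limit taken from the earlier primary screen, cut at about 11% in these data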
A number is an active result; . = inactive.

SMILES	TTR transcr act	others
COC(=O)[C@H]1C[C@]2(C(/C=C(\C)CCC=C(C)C)S(=O)(=O)c3ccccc3)c3ccccc3N[C@H]2N1 (some centres not stated)	.
O=C(CCN1C(=O)c2ccccc2C1=O)Nc1nc2ccccc2s1	.
CCOC(=O)c1[nH]c2ccccc2c1NC(=O)NC(C)C	.
CC1(C)Cc2c(cnn2-c2cccc(F)c2)C(NC(=O)CSc2ccccn2)C1 (configuration not stated)	.
CN(C(=O)c1cccc(NC(=O)Cc2ccc(NC(=O)C3CCCN(C(=O)C4CCCCC4)C3)cc2)c1)C1CCC1 (configuration not stated)	.
COc1ccc(NC(=O)c2cc(C)cc(C)c2)cc1[N+](=O)[O-]	19	HuH7 TTR inh=.;TTR up confirm=.
CC(=O)NC1(NC(C)=O)CCN(C)C(c2ccccc2)C1C (configuration not stated)	14.8	HuH7 TTR inh=.;TTR up confirm=.
CC(NC(=S)Nc1ccc(Cl)cc1Cl)C(c1cccs1)N1CCCC1 (configuration not stated)	.
CCOC(=O)[C@@H]1[C@H]2COc3ccccc3[C@@H]2N2C(=O)N(c3ccc(Br)cc3)C(=O)[C@@]12C	.
O=C(NN=Cc1cc(Br)c(O)c(Br)c1)c1ccccc1NS(=O)(=O)c1cccs1	.
COc1cccc2c1C(=O)CC1C2CCC2CC(=O)CCC21C (configuration not stated)	.
CC1CC1C(=O)OCC(=O)Nc1ccc(N=Nc2ccccc2)cc1 (configuration not stated)	.
CCc1nnc(NC(=O)c2cccc(S(=O)(=O)N3CCN(C(C)=O)CC3)c2)s1	.
CC1CCN(C(=O)COC(=O)c2cccc(S(=O)(=O)N(C)c3ccccc3)c2)CC1	.
CC#CC#Cc1cccc(=O)o1	.
Cc1ccc(S(=O)(=O)Nc2nsc(N)n2)cc1	.
O=C(O)c1cc([N+](=O)[O-])ccc1-c1ccc([N+](=O)[O-])cc1C(=O)O	.
CCCCn1c(SCC(=O)Nc2cc(C)on2)nc2cc(S(N)(=O)=O)ccc21	.
Cc1nc2ccccc2n1Cc1n[nH]c(=S)n1-c1ccc(Cl)cc1	.
CCCNC(=O)c1csc(Nc2cccc3ccccc23)n1	.
O=[N+]([O-])c1ccc(C=NN2CCNC2=S)o1	10.0	HuH7 TTR inh=.;TTR up confirm=.
O=C(NCC1CCCO1)c1ccc2c(=O)n(Cc3ccc(Cl)cc3)c(=S)[nH]c2c1 (configuration not stated)	.
O=C(NCCc1ccccc1)OCc1cn(Cc2cc(F)ccc2F)nn1	.
Clc1cc2nc3ccccn3c2cc1Cl	13	HuH7 TTR inh=.;TTR up confirm=.
O=C(O)CSCC(=O)Nc1cccc2ccccc12	10.0	HuH7 TTR inh=.;TTR up confirm=.
SMILES	TTR transcr act	others
COc1ccc(NC(=O)CCCC(=O)O)cc1Cl	.
OCC[C@@H]1C[C@H](O)[C@@H](O)[C@@]2(OCCCc3cc(C(F)(F)F)ccc32)O1	.
CCOC(=O)N1CCN(C(=O)C[C@H]2C[C@@]3(C(=O)OC)C(=C[C@H](C(C)C)O[C@@H]3C3CC3)N(Cc3ccc(Cl)cc3Cl)C2=O)CC1	.
COc1ccc(N(CC(=O)Nc2c(C)n(C)n(-c3ccccc3)c2=O)S(=O)(=O)c2ccccc2)cc1OC	12	HuH7 TTR inh=.;TTR up confirm=.
CN(C)C(C)(C)/C=C/C(O)(c1ccccc1)c1ccccc1	.
COc1cccc(N2C(=O)CC(N3CCN(C(=O)c4ccco4)CC3)C2=O)c1 (configuration not stated)	.
CN(CC(=O)N1CCCCCC1)S(=O)(=O)c1ccc(Br)cc1	20	HuH7 TTR inh=.;TTR up confirm=.
O=C(N/N=C/C=C/c1ccccc1)c1n[nH]c2c1CCC2	11	HuH7 TTR inh=.;TTR up confirm=.
COc1cc(NC(=O)CSc2cc(C)c3cc(C)cc(C)c3n2)c(C(=O)O)cc1OC	.
OCc1c(Cl)nc2ccccn12	.
CC1=C(C(=O)Nc2ccc(C)cc2)C(c2ccc(N(C)C)cc2)NC(=O)N1 (configuration not stated)	.
Cc1cc(C)n2nc(C(=O)OCC(=O)Nc3ccc4c(c3)OC(F)(F)O4)nc2n1	.
C[C@@H]1C[C@H]2O[C@@H]2/C=C\C=C\C(=O)Cc2cc(O)cc(O)c2C(=O)O1	.
CCCC1CCC2(CC1)CCC2OC(=S)Nc1ccc(N(C)C)cc1 (configuration not stated)	.
O=C(COC(=O)c1ccc(CO)cc1)Nc1ccc2ccccc2c1	.
CN(/N=C/c1ccc([N+](=O)[O-])o1)c1ccccc1	.
O=S(=O)(Nc1ccccn1)c1ccc(Br)cc1	.
Cc1ccc(-n2c(CSc3nc(C)cc(C)n3)n[nH]c2=S)cc1	26	HuH7 TTR inh=.;TTR up confirm=.
CCOC(=O)NNC(=O)NCCCCCCNC(=O)NNC(=O)OCC	.
COC(=O)c1ccc(NC(=O)CCN2CCN(CCC(=O)Nc3ccc(C(=O)OC)cc3)CC2)cc1	.
Cc1ccc(Cn2cc(COC(=O)N3CCCC3)nn2)cc1	.
COc1ccc(C2CCCN2C(=S)Nc2cccc(Cl)c2C)cc1OC (configuration not stated)	.
COc1ccc2c(c1)Sc1ccc(Cl)cc1N2	.
Cn1c(NC(=O)c2ccc(C(C)(C)C)cc2)cc(=O)n(C)c1=O	.
Cc1sc2ncnc(Nc3ccc(N4CCOCC4)cc3)c2c1-c1ccccc1	.
SMILES	TTR transcr act	others
O=C(N/N=C/C=C/c1ccccc1)c1cccnc1	.
CC(NC(=O)C1CCC1)c1ccc(Br)cc1 (configuration not stated)	22	HuH7 TTR inh=.;TTR up confirm=.
COc1ccc(N2C(=O)CC(N3CCN(C(=O)c4ccco4)CC3)C2=O)cc1 (configuration not stated)	.
CCC[C@H]1[C@@H](NC(=O)c2ccc(OC)cc2)CC[C@@]23CCCN2C(=O)CCC[C@@H]13	.
COc1ccc(Cc2c(-c3ccc(Cl)cc3)nc3c(C)cc(Br)cn23)c(C)c1	.
COc1cc(OC)c(N(C)S(=O)(=O)c2cccc(C(=O)NC(C)C3CC4CCC3C4)c2)cc1Cl (configuration not stated)	.
COc1cc2c(cc1NC(=O)c1cc(-c3ccncc3)nc3ccccc13)oc1ccccc12	15.2	HuH7 TTR inh=.;TTR up confirm=.
Cc1ccc(/C=N/NC(=O)c2n[nH]c3c2CCCC3)cc1	.
CN(C)CCNc1nc(-c2ccccc2F)c2sccc2n1	.
COC(=O)c1cc(COC(=O)c2nc3nc(C)cc(C)n3n2)oc1C	10	HuH7 TTR inh=.;TTR up confirm=.
CC(=O)Nc1cc(-c2ccccc2CN(C)C)cn2c(-c3ccc(F)c(Cl)c3)cnc12	.
O=C(COc1ccccc1)N1CCN(c2ccccc2)CC1	.
CCc1ccc(CN(C)Cc2nc(COc3ccccc3)no2)nc1	.
C[C@H](c1ccccc1)N1C[C@@H](COCc2ccccc2)Oc2cccc(F)c2S1(=O)=O	.
COc1ccc(NC(=O)C(c2ccccc2)c2ccccc2)c(OC)c1	.
